In publication PMC4336329 (PLoS ONE, 2015):
Hit rate of the full screen: of about 310,000 compounds, about 14,000 (4.5%) showed an effect of 50% or more. The effect is printed as a negative number. The sample as a whole holds a higher share of strong results than the screen did.

These compounds were tested against human ether-à-go-go-related gene (hERG) potassium channel (human, UniProt Q12809) (assay: primary screen, population patch clamp on CHO cells stably expressing hERG; higher = less effect of the substance).
Chain of human ether-à-go-go-related gene (hERG) potassium channel (Q12809 whole entry, looked up): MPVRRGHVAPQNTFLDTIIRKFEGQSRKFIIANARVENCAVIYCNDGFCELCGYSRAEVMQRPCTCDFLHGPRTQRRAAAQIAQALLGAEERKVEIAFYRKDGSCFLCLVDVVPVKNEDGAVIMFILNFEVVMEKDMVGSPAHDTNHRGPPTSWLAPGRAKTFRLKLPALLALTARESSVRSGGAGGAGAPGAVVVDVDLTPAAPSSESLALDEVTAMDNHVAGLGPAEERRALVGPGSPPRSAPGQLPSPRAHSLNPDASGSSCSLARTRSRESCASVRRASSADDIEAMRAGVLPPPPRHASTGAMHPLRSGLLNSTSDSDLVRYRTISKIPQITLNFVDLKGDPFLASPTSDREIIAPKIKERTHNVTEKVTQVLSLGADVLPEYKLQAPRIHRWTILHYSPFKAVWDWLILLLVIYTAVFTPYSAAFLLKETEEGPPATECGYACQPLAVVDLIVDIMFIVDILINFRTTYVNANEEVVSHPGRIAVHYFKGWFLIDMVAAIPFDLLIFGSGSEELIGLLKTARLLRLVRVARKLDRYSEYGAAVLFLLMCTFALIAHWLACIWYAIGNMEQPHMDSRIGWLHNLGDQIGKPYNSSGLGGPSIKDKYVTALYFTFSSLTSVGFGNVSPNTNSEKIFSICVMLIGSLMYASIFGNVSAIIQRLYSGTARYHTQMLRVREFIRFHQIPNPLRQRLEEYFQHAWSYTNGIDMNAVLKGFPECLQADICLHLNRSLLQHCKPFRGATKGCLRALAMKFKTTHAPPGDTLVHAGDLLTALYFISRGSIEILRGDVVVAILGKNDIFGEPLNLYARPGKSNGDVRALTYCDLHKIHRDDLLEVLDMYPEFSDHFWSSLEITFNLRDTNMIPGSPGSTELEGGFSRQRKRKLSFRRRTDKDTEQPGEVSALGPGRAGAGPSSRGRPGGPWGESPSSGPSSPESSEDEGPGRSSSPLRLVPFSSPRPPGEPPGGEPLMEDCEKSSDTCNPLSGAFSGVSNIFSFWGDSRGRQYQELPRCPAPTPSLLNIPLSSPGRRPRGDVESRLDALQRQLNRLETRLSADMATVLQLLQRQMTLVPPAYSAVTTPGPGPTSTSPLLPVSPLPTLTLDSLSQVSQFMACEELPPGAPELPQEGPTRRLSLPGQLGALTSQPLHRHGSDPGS
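Further: peak tail current of the secondary pulse compared with the same well before compound.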

SMILES | hERG current change (%, negative = inhibition) at 10uM [%]
C/C(=N\NC(N)=S)c1cccnc1 | 2.44
Cc1cc2cc(CN(Cc3cccs3)C(=S)NCc3ccco3)c(=O)[nH]c2cc1C | -13.9
Cc1cc(NC(=O)CSc2ccc(Cl)cc2)no1 | -3.36
O=C(CNC(=O)c1ccco1)N/N=C/c1ccc(O)c([N+](=O)[O-])c1 | 29.1
O=C(NCc1cccc(Cl)c1)C1CCC(=O)N(CCN2CCOCC2)C1 (stereo not shown) | 20.5
CCN1CCN(c2ccc(S(=O)(=O)N3CCOCC3)cc2NC(=O)/C=C/c2ccc([N+](=O)[O-])cc2)CC1 | -71.8
COc1ccc2sc(C)nc2c1NC(C)=O | 9.21
CN(C)CCN(C(=O)c1cccc2ccccc12)c1nc2cc3c(cc2s1)OCO3.Cl | -22.3
Cc1ccc(/C=C2/C(=O)NC(=O)N(Cc3ccc(F)cc3)C2=O)o1 | 19.6
Cc1cc(C)nc(NS(=O)(=O)c2cccs2)c1 | 3.36
Cl.N=c1sccn1CC(=O)Nc1ccc(Cl)cc1[N+](=O)[O-] | -21
CC(=O)Nc1c(NCC(C)C)c2ccccc2oc1=O | 16.7
CCOc1ncccc1C(=O)NCCCSc1ccccc1 | -35.9
COc1ccc(C(=O)NC(=S)Nc2ccc(N3CCN(C(C)=O)CC3)cc2)cc1[N+](=O)[O-] | -2.14
CCOC(=O)c1cc2c(=O)n3ccccc3nc2n(CCCOC)c1=NC(C)=O | -27.5
Cc1ccc(C)c(NS(=O)(=O)c2ccc3c(c2)NC(=O)CCS3)c1 | -15
O=C(CCCCn1c(=O)c2ccccc2n(CC(=O)NC2CCCC2)c1=O)NCc1ccco1 | -15.6
O=S(=O)(Cc1noc(-c2ccc(Cl)cc2)n1)Cc1ccco1 | -4.77
Cl.O=C(CN1CCCC1)Nc1ccc(Br)cc1 | -1.25
C/C(CC(=O)Nc1cccc2c1CCCC2)=N\NC(=O)c1cccc2ccccc12 | -7.31
CCOC(=O)C1CCN(C(=O)Nc2ccc3c(c2)nc(C)n3C)CC1 | 0.694
Cc1ccc(O)c(Nc2ncnc3ccccc23)c1.Cl | 11.8

SMILES | hERG current change (%, negative = inhibition) at 10uM [%]
CCc1ccc(CN2CCCC(CNS(=O)(=O)c3ccc(OC)cc3)C2)cc1 (stereo not shown) | -69.8
O=C(NCC1CCCCC1)c1ccc([N+](=O)[O-])cc1 | -16
CN1C[C@@H]2C[C@@H](C3=Cc4cc(Cl)ccc4OC3)N3CCC[C@@]23C1=O | -32.7
Cc1cc(Cl)ccc1OCC(=O)NNC(=O)c1cnccn1 | 11.6
COc1cc(CN2CCCC(C(=O)c3sccc3C)C2)cc(Cl)c1O (stereo not shown) | -53.8
COc1ccc(NC(=O)CN2CCN(c3nc(-c4ccc(F)cc4)cs3)CC2)c(OC)c1 | 20.7
COc1ccc(CNC(=O)CN2C(=O)CC(c3ccccc3)=Nc3ccccc32)cc1 | -8.66
Cc1ccc2nc(N(CCCN(C)C)C(=O)c3ccc(Br)s3)sc2c1.Cl | -44.3
CCOc1ccc(C(=O)Nc2ccccc2N2CCN(C(=O)c3ccccc3)CC2)cc1[N+](=O)[O-] | -83.3
Cc1ccc(C)c(OCC(=O)NCC(c2ccco2)N2CCCCC2)c1 (stereo not shown) | -2.72
COc1cc(OC)cc(-n2nnnc2SCC(=O)N2CCCC2)c1 | -30.2
O=C1CC2(CCCC2)Oc2ccccc21 | 3.39
COc1ccc(CNC(=O)C2C3C=CC4(CN(Cc5cccnc5)C(=O)C24)O3)cc1 (stereo not shown) | -16.2
CC(=O)Nc1ccc(C(=O)N2CCN(S(=O)(=O)c3ccc4c(c3)OCCCO4)CC2)cc1 | 5.45
CCc1c(C)nc(SCC(=O)N2CCCCC2)[nH]c1=O | 3.18
CCn1nc(C)c(CNC(=O)CC2C(=O)NCCN2CC(C)(C)C)c1C (stereo not shown) | 9.14
COc1ccccc1N1CCN(C(=O)C(=O)c2c[nH]c3ccccc23)CC1 | 0.156
Br.CC(C)(C)c1ccc(CN2C3=NCCCN3c3ccccc32)cc1 | -77.6
C=CCNC(=S)N1CCN(c2ccc([N+](=O)[O-])cc2)CC1 | -63.6
COc1cc(NC(=O)c2ccc(COCC(F)(F)F)cc2)cc(OC)c1OC | 1.25
COCCCNc1oc(-c2cccs2)nc1S(=O)(=O)c1ccc(C)cc1 | -15.2
O=C(Nc1ccccc1)N(Cc1cccnc1)Cc1ccco1 | -32.9

SMILES | hERG current change (%, negative = inhibition) at 10uM [%]
COCCNC(=O)c1ccc(C)c(NC(=O)C2=C(C)OCCS2)c1 | 21.1
CC1CCC2CCCCC2N1C(=O)c1cc([N+](=O)[O-])cc([N+](=O)[O-])c1 (stereo not shown) | 2.18
CC(C)COc1ccc(C(=O)N2C(=O)c3ccc(N)cc3C2=O)cc1 | 4.32
COc1ccc(C2NN=C(c3ccc(C)cc3)S2)cc1 (stereo not shown) | 4.2
CCOC(=O)C1=C(c2ccccc2)Nc2ncnn2C1c1ccccn1 (stereo not shown) | 13.6
CC(=O)c1cccc(NC(=O)N2CCC(C(=O)c3ccc(F)cc3)CC2)c1 | -28.1
Cc1nc([N+](=O)[O-])c(SCC(O)CCl)n1Cc1ccc(Cl)cc1 (stereo not shown) | -59.9
Cc1cc(C)nc(-n2nc(C)c(C3(O)C(=O)Nc4ccc(F)cc43)c2N)n1 (stereo not shown) | 3.79
C[C@H]1CN=C(N(C)C)N1CCc1ccccc1 | 6.72
CN1CCN(C(=O)CCC(=O)c2ccc(F)cc2)CC1 | 8.49
CCOC(=O)c1cnn(-c2ccc(C)cc2)c1N | -1.1
O=C(c1cc(C2CC2)nn1-c1ccccc1)N1CCN(Cc2ccc(Cl)cc2)CC1 | -32.1
O=C(NCc1cccnc1)C1CCC(CNS(=O)(=O)c2cccc3nsnc23)CC1 (stereo not shown) | -9.63
CCOc1ccccc1N(C(=O)c1snc(C(N)=O)c1N)C(C(=O)NC1CCCC1)c1ccco1 (stereo not shown) | -55
CC(C)CC(COCc1ccc(C(F)(F)F)cc1)N1CCN(C(=O)c2ccc(C(F)(F)F)cc2)CCC1=O (stereo not shown) | -16.7
CC(=O)C1=C(O)C(=O)N(c2cccc(Br)c2)C1c1ccc(Br)cc1 (stereo not shown) | 15.8
Cc1cc(NC(=O)c2cc(CC(C)C)on2)no1 | 7.66
COc1ccc(-n2ncc3c2CC(C)(C)CC3NC(=O)CCC2=NNC(=O)CC2)cc1 (stereo not shown) | 15.8
O=C1N(C2CCCC2)C[C@@H]2C[C@@H](c3cn[nH]c3-c3ccc(Cl)cc3)N3CCC[C@@]123 | -37.8
CCCCN=C1SC(C(=O)Nc2sc3c(c2C(=O)OC)CCC3)C(N)=C1C(=O)N1CCOCC1 (stereo not shown) | -1.11
CC1CCC2(CC1)NC(=O)N(CC(=O)Nc1ccc3[nH]c(=O)[nH]c3c1)C2=O (stereo not shown) | 0.0265
CC(C)(C)NC(=O)C(c1ccc(F)cc1)N(Cc1ccccc1Cl)C(=O)c1ccn[nH]1 (stereo not shown) | 25.6

SMILES | hERG current change (%, negative = inhibition) at 10uM [%]
C=CCNC(=S)N1CCN(c2ccccc2Cl)CC1 | -6.87
CN(C)CCn1c2c(c(SCC(=O)Nc3cccc(C(F)(F)F)c3)nc1=O)CCCC2 | -68.8
Cc1nn(C(C)C(=O)NCCCN(Cc2ccccc2)C(C)C)c(=O)c2c1sc1ccccc12 (stereo not shown) | -11.7
O=C(O)C1=C[C@H](c2ccc(F)cc2)C[C@H](OCc2ccc(CO)cc2)O1 | 4.49
O=C(Nc1ccccc1C(=O)N1CCCC1)c1cccc(S(=O)(=O)N2CCCCCC2)c1 | -39.3
N/C(Cc1ccc([N+](=O)[O-])cc1)=N\OC(=O)c1cccc(Br)c1 | -58
COc1ccc(Cl)cc1NC(=O)C1CCN(C(=O)C2CC(=O)N(c3ccc(C)cc3)C2)CC1 (stereo not shown) | -60.4
COc1ccc(OC)c(CCNC(=O)c2ccc(CS(=O)Cc3ccc(Cl)cc3)o2)c1 (stereo not shown) | -31
Cc1ccc(NS(=O)(=O)c2ccc(NC(=O)N3CCCCC3)cc2)cc1 | 8.78
CCc1cccc(C)c1NC(=O)COC(=O)c1ccc2c(c1)S(=O)(=O)c1ccccc1C2=O | -0.0165
O=C(Nc1cccnc1)c1cccc(-c2cc3ccccc3oc2=O)c1 | 14.5
O=C(NCCN1CCCCC1)c1ccco1 | 7.02
O=C(Cc1cccs1)NCCN1CCOCC1 | 3.99
[Cl-].c1ccc(C[n+]2c(-c3ccccc3)csc2Nc2ccccc2)cc1 | 19.6
COc1cc(CN2CCN(Cc3ccc(C(F)(F)F)cc3)CC2)cc(OC)c1OC.O=C(O)C(=O)O | -54.1
CSCCC(=O)N1CCCC(CO)(CCCc2ccccc2)C1 (stereo not shown) | -8.88
Cc1sc(NC(=S)NC(=O)c2ccc(C(C)(C)C)cc2)c(C#N)c1C | 6.48
Cn1c(CCN2CCOCC2)nc2cc(NC(=O)COc3ccc([N+](=O)[O-])cc3)ccc21 | -21.1
Clc1ccc(OCCCCCN2CCOCC2)cc1 | -37.6
Cc1ccc(S(=O)(=O)N2CCC(=O)N(CCOCc3ccc(Cl)cc3)CC2)cc1 | -60.1
C=CCn1c(COc2cccc3ccc(C)nc23)nnc1SCC(=O)OC | -0.175
CC(C(=O)OCC(=O)Nc1cccc(S(=O)(=O)N2CCOCC2)c1)N1C(=O)c2ccccc2C1=O (stereo not shown) | -58
